Assay results reported in the supplement of paper PMC9694430.

Tests used:
Experiment in all cases: thermal shift delta Tm vs DMSO control; higher = stronger stabilization (binding)
Details in all cases: 12.5 µM; protein concentration 2 µM
LOC_OS04G57630-cb004 = tested on: LOC_OS04G57630-cb004
Procedure, shortened: (§1)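 Rice kinase domain constructs, made in E. coli and purified, were placed in 96-well plates at 2 μM in 19.5 μl of 100 mM potassium phosphate pH 7.5, 150 mM NaCl, 10% glycerol and 5 × SYPRO Orange, with compound in DMSO. A temperature ramp from 25°C to 95°C at 0.05°C/s was used for differential scanning fluorimetry. The melting temperature shift is a triplicate mean compared with DMSO-only protein, derived from Boltzmann fits.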

LOC_OS05G07850-cb002 = tested on: LOC_OS05G07850-cb002
Procedure, shortened: as §1

LOC_OS05G16824-cb004 = tested on: LOC_OS05G16824-cb004
Procedure, shortened: as §1

LOC_OS05G28520-cb001 = tested on: LOC_OS05G28520-cb001
Procedure, shortened: as §1

LOC_OS05G30820-cb001 = tested on: LOC_OS05G30820-cb001
Procedure, shortened: as §1

LOC_OS05G43570-cb004 = tested on: LOC_OS05G43570-cb004
Procedure, shortened: as §1

LOC_OS06G16330-cb003 = tested on: LOC_OS06G16330-cb003
Sequence of LOC_OS06G16330-cb003 (as listed by the source): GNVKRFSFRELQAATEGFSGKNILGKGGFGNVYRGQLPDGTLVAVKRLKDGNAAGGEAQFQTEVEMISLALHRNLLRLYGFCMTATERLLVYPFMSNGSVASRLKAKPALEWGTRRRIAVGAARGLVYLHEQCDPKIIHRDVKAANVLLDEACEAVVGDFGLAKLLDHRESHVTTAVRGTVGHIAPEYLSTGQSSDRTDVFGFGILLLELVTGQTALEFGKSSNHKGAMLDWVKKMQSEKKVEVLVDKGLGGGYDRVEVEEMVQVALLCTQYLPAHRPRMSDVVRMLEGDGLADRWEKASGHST
Procedure, shortened: as §1

LOC_OS06G22820-cb001 = tested on: T1, LOC_OS06G22820-cb001
T1 sequence (whole entry): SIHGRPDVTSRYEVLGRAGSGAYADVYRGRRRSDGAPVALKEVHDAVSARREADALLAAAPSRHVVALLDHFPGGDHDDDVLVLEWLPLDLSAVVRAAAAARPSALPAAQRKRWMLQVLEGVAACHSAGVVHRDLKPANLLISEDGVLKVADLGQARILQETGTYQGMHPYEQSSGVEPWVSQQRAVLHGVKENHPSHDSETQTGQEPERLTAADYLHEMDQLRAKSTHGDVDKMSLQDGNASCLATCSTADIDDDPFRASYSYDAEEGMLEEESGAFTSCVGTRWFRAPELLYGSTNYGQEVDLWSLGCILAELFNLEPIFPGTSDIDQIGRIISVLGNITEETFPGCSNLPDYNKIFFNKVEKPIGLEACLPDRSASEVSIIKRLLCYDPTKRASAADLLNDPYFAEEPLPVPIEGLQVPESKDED
Procedure, shortened: as §1

LOC_OS07G06570-cb004 = tested on: LOC_OS07G06570-cb004
Procedure, shortened: as §1

LOC_OS07G07230-cb001 = tested on: LOC_OS07G07230-cb001
Procedure, shortened: as §1
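Further: purified Escherichia coli-expressed rice kinase domain construct.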

| Compound | thermal shift delta Tm (LOC_OS04G57630-cb004) | thermal shift delta Tm (LOC_OS05G07850-cb002) | thermal shift delta Tm (LOC_OS05G16824-cb004) | thermal shift delta Tm (LOC_OS05G28520-cb001) | thermal shift delta Tm (LOC_OS05G30820-cb001) | thermal shift delta Tm (LOC_OS05G43570-cb004) | thermal shift delta Tm (LOC_OS06G16330-cb003) | thermal shift delta Tm (LOC_OS06G22820-cb001) | thermal shift delta Tm (LOC_OS07G06570-cb004) | thermal shift delta Tm (LOC_OS07G07230-cb001) |
| --- | --- | --- | --- | --- | --- | --- | --- | --- | --- | --- |
| Cc1nc(Nc2ncc(C(=O)Nc3c(C)cccc3Cl)s2)cc(N2CCN(CCO)CC2)n1 [Dasatinib] | 2.57 °C | 4.35 °C | 5.06 °C | 1.02 °C | 0.42 °C | 0.75 °C | 1.61 °C | 0.79 °C | 1.03 °C | 1.1 °C |
| O=C(NC[C@H](O)CO)c1ccncc1Nc1ccc(I)cc1F | 0.16 °C | 0.04 °C | -2.59 °C | -0.04 °C | 0.65 °C | 0.08 °C | -0.12 °C | 0.62 °C | 0.95 °C | 0.62 °C |
| CC(C)CC(NC(=O)C(Cc1ccccc1)NC(=O)C(CCC(N)=O)NC(=O)C(Cc1ccc(O)cc1)NC(=O)C(C)NC(=O)CNC(=O)C(CCCCN)NC(=O)C(Cc1c[nH]c2ccccc12)NC(=O)C(NC(=O)C(Cc1c[nH]c2ccccc12)NC(=O)C(CCCCN)NC(=O)CNC(=O)C(CC(N)=O)NC(=O)C(CCC(=O)O)NC(=O)C(Cc1c[nH]c2ccccc12)NC(=O)C(NC(=O)C(Cc1c[nH]c2ccccc12)NC(=O)C(CO)NC(=O)CNC(=O)C1CCCN1C(=O)C(Cc1c[nH]c2ccccc12)NC(=O)C(CCC(N)=O)NC(=O)C(Cc1ccccc1)NC(=O)CNC(=O)C(N)Cc1c[nH]cn1)C(C)O)C(C)O)C(=O)NC(CCCCN)C(=O)NCC(=O)NCC(=O)NCC(=O)NCC(=O)NC(CO)C(=O)NC(CCCNC(=N)N)C(=O)NC(CCCNC(=N)N)C(=O)NC(CCCNC(=N)N)C(=O)NC(CCCNC(=N)N)C(=O)NC(CCCNC(=N)N)C(=O)NC(CCCNC(=N)N)C(=O)NC(CCCNC(=N)N)C(=O)NC(CCCNC(=N)N)C(=O)NC(CCCNC(=N)N)C(=O)O (stereo not given) | 0.42 °C | 3.56 °C | 2.71 °C | 0.07 °C | 0.42 °C | 1.33 °C | 0.39 °C | 1.2 °C | 0.27 °C | 0.04 °C |
| Cc1n[nH]c2ncc(C(=O)N3CCC[C@H]3c3ccc(Cl)cc3)cc12 | 0.01 °C | 0.81 °C | -6.54 °C | 0.03 °C | 0.26 °C | 0.19 °C | 0.11 °C | 0.56 °C | 1.74 °C | 0.45 °C |
| CCCS(=O)(=O)Nc1ccc(F)c(C(=O)c2c[nH]c3ncc(Cl)cc23)c1F | 0.51 °C | 5.57 °C | 2.36 °C | 1.71 °C | 0.75 °C | 0.29 °C | 1.64 °C | 0.42 °C | 0.7 °C | -0.02 °C |
| COc1ccc(Cl)c(Nc2nc3ccccc3nc2NS(=O)(=O)c2cccc(NC(=O)C(C)(C)N)c2)c1 [Pilaralisib (XL147)] | 2.01 °C | 2.9 °C | 2.11 °C | 0.49 °C | 0.75 °C | 1.75 °C | 1.96 °C | 2.03 °C | 0.12 °C | 0.54 °C |
| O=C1NC(=O)/C(=C/c2ccc3c(c2)OC(F)(F)O3)S1 | 0.83 °C | 0.16 °C | -1.22 °C | 0.96 °C | 0.8 °C | 0.74 °C | 0.37 °C | 0.72 °C | 0.31 °C | 0.11 °C |
| CS(=O)(=O)CCNCc1ccc(-c2ccc3ncnc(Nc4ccc(OCc5cccc(F)c5)c(Cl)c4)c3c2)o1 [Lapatinib] | 0.95 °C | 5.03 °C | -0.92 °C | 0.22 °C | 0.61 °C | 1.4 °C | 0.59 °C | 1.74 °C | 2.3 °C | -0.12 °C |
| O=C(/C=C/c1ccc2ccccc2n1)c1ccncc1 | 3.08 °C | 9.31 °C | 4.2 °C | 0.46 °C | 0.47 °C | 0.37 °C | 1.41 °C | 0.76 °C | 0.69 °C | 0.31 °C |
| CC(C)(O)CC(=O)NCCn1ccc2ncnc(Nc3ccc(Oc4cccc(C(F)(F)F)c4)c(Cl)c3)c21 | 1.06 °C | 0.82 °C | 2.1 °C | -0.31 °C | 0.35 °C | 1.03 °C | 0.72 °C | 1.33 °C | 0.78 °C | -1.32 °C |
| C[C@H](CN(C)C)Oc1nc(Nc2cc3cccc(Cl)c3cn2)cnc1C#N | -0.04 °C | 5.49 °C | 3.41 °C | 0.32 °C | 0.46 °C | 0.43 °C | 1.98 °C | 0.49 °C | 0.8 °C | 0.34 °C |
